Structures are written as SMILES. Out of some 370,000 compounds screened, about 3,700 (1%) were called active.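 Rule for the calls: active = activation above the mean over all tested compounds plus 3 SD (cut at about 0.9% in these data); inactive = the rest.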 This excerpt belongs to a sample that is enriched for actives.

In this assay the test system is Nuclear hormone receptor DAF-12 (Strongyloides stercoralis). As to the kind of experiment: ssDAF-12 driven luciferase reporter activation – cell-based, luminescence, HEK293, GRIP1 co-expression, lit1-tk-luc, primary screen (AID 652126).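 Note: 0% = DMSO-only wells and 100% = 3 µM delta7-dafachronic acid wells.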 Conditions: HEK293 ssDAF-12/GRIP1 lit1-tk-luc reporter, at 6.8 µM, hits give high values, % of 3 µM dafachronic acid response. A general note: Reporter assays use an easily measured gene product as a stand-in for the process of interest.
As for `CCOC(=O)[C@]12CCCC3=C1N(CCC3)C(=O)[C@@H](CC(=O)N1CCSCC1)C2`, the activation is 0.21% (inactive).
With `O=C(CN1C(=O)NC2(CCCCC2)C1=O)NCCC1=CCCCC1`, the activation was -1.49% (inactive).
Under `Cc1ccc(NC(=O)c2cnc(SCC(=O)NCC3CCCO3)n(C)c2=O)cc1` (centres undefined) stands 1.27% (active).
Consider `O=C(C1CCN(C2CCN(Cc3ccc4cc(F)ccc4n3)CC2)CC1)N1CCCC1`, for which the activation is 0.06% (inactive).
Consider `COC(=O)C[C@@H]1C=C[C@@H](NS(=O)(=O)c2cccc(OC)c2)[C@@H](CO)O1`, for which the activation was -0.52% (inactive).
Regarding `O=C(CCS(=O)(=O)c1ccccc1)Nc1ccc(Cl)c(Cl)c1`, the activation is -1.34% (inactive).
As to `COc1ccccc1Cc1c(-c2ccc(F)cc2)nc2ccc(C)cn12`, the activation is 0.07% (inactive).
Under `COc1ccc(C)cc1S(=O)(=O)NC1CCCCC1` stands -0.84% (inactive); under `CCn1c(SCC(=O)Nc2nccs2)nnc1-c1ccco1`, -1.06% (inactive).
With `CCc1ccc2oc(-c3ccc(N)cc3)nc2c1` the figure was 1.77% (active); with `COc1ccc(CCNC(=O)CSc2nc3c([nH]2)c(=O)n(C)c(=O)n3C)cc1`, -1.12% (inactive); with `O=S1(=O)c2c(cccc2N2CC[C@H](O)C2)O[C@@H]2CCN1C2`, -0.61% (inactive).
With `O=C(Nc1ccc(F)cc1)c1cc2c(s1)CCCC2` the figure was 0.25% (inactive); with `COc1ccccc1C(=O)N/C(=C/c1ccc2c(c1)OCO2)C(=O)Nc1cccc(C(=O)O)c1`, -0.63% (inactive); with `O=C(Nc1ccccc1)O/N=C1/CCCc2occc21`, -1.48% (inactive).
For the molecule `Cn1c(NC(=O)c2ccccc2)nc2ccccc21`, the activation was 1.7% (active).
For the molecule `O=C(CSc1nnc(COc2ccccc2)n1Cc1ccco1)c1ccc2ccccc2c1`, the activation was -1.35% (inactive).
Regarding `OC(COc1ccc2ccccc2c1)Cn1cncn1` (centres undefined), the activation is -0.42% (inactive).
Consider `CCN(C(=O)[C@@H](C1CC1)[C@@H](O)c1ccc2ccccc2c1)c1ccccc1`, for which the activation is -1.3% (inactive).
Turning to `COc1cc2ccccc2cc1C(=O)Nc1ccccc1C`, the activation was 1.32% (active).
Consider `O=C(NC1=NCCS1)c1ccc(Cl)s1`, for which the activation is -1.02% (inactive).
On to `Cc1ccccc1CN1CCCCC(NC(=O)c2cccc(C#N)c2)C1=O` (centres undefined), for which the activation is -1.04% (inactive).
As for `CC(CCN1CCC(C(O)(c2ccccc2)c2ccccc2)CC1)Oc1ccc(Cl)cc1` (centres undefined), the activation is -0.71% (inactive).
Regarding `N#Cc1ccc(OC[C@@H](O)CN2CCC(C(O)(c3ccccc3)c3ccccc3)CC2)c(F)c1`, the activation was -1.58% (inactive).
